Results reported in the supplement of paper PMC10646978.
± gives the standard deviation.

Tests used:
Conditions in all cases: modulator concentration 10 µM
[1] = tested on: RAW-Dual (murine macrophage reporter line); test: NF-kB reporter (SEAP) activity fold change vs agonist alone; higher = enhanced NF-kB activity
Procedure, shortened: (§1)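 In 384-well plates holding 50 000 RAW-Dual murine macrophage reporter cells per well, compound at 10 μM final was pre-incubated for 1 hour at 37 °C, after which a PRR agonist was added overnight. Supernatant SEAP read with QUANTI-Blue at 620 nm absorbance reported NF-κB, and Lucia luciferase read with QUANTI-Luc luminescence reported IRF. Fold change values come from dividing each reporter signal by the mean of agonist-only control wells on the same plate, averaged over replicate plates with propagated errors.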

[2] = tested on: RAW-Dual (murine macrophage reporter line); test: IRF reporter (Lucia luciferase) activity fold change vs agonist alone; higher = enhanced IRF activity
Procedure, shortened: as §1

[3] = tested on: RAW-Dual (murine macrophage reporter line); test: viability score (confluency relative to resting cells, overnight) (fraction); higher = more viable, active = viable (0.7 or more)
Procedure, shortened: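 RAW-Dual macrophages in 384-well plates were exposed overnight to compound at 10 μM final. Confluency was imaged with IncuCyte, and two confluency masks were generated with IncuCyte software over all imaged wells. The viability score is confluency expressed relative to resting cells. Compounds were called viable if both masks exceeded 70% of resting cells.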

[4] = agonist: CpG ODN 1826 0.5 ug/mL

SMILES	NF-kB reporter [1, 4]	NF-kB reporter ([1]; agonist: LPS 0.1 ug/mL)	NF-kB reporter ([1]; agonist: MPLA […])	IRF reporter ([2]; agonist: 3'3'-cGAMP 10 ug/mL)	IRF reporter ([2]; agonist: LPS 0.1 ug/mL)	IRF reporter ([2]; agonist: MPLA […])	viability score [3]
Cc1cccc(NC(=O)CSc2nc(N3CCCCC3)nc3ccccc23)c1	0.963 ± 0.088	1.11 ± 0.092	0.98 ± 0.13	0.955 ± 0.055	1.22 ± 0.13	1.43 ± 0.26	0.993 (active)
C=CCc1ccccc1OCC(O)CNC(C)C.Cl (configuration not stated)	1 ± 0.24	0.957 ± 0.14	1.06 ± 0.072	0.809 ± 0.029	1.16 ± 0.24	1.07 ± 0.14	0.978 (active)
CC(C)(C)C(=O)Oc1ccc(S(=O)(=O)Nc2ccccc2C(=O)NCC(=O)O)cc1	0.755 ± 0.05	1.07 ± 0.086	1.18 ± 0.063	1.1 ± 0.064	1.09 ± 0.26	1.38 ± 0.47	0.972 (active)
O=C(NCCCn1ccc2cccnc21)c1nc2ccccc2s1	0.766 ± 0.19	1.04 ± 0.092	1.09 ± 0.07	0.813 ± 0.071	0.942 ± 0.22	1.02 ± 0.15	1 (active)
NCC(O)CNCCc1ccccc1 (configuration not stated)	0.782 ± 0.067	1.02 ± 0.13	1.22 ± 0.069	0.575 ± 0.021	1.12 ± 0.12	1.02 ± 0.093	1 (active)
CCn1c(C=Nn2cnnc2)nc2ccccc21	0.929 ± 0.11	1.08 ± 0.072	0.943 ± 0.036	0.972 ± 0.23	0.903 ± 0.048	0.911 ± 0.068	0.995 (active)
CCN(CC)CC#CCOC(=O)C(O)(c1ccccc1)C1CCCCC1 (configuration not stated)	0.65 ± 0.059	1.2 ± 0.094	1.18 ± 0.053	0.92 ± 0.062	1.67 ± 0.11	1.3 ± 0.32	0.293 (inactive)
CCC(C)(Oc1ccc(C2(c3ccc(OC(C)(CC)C(=O)O)cc3)CCCCC2)cc1)C(=O)O (configuration not stated)	1.14 ± 0.26	1.09 ± 0.39	0.919 ± 0.063	0.946 ± 0.037	1.29 ± 0.44	1.24 ± 0.093	0.986 (active)
CN1CCC(OC(c2ccccc2)c2ccccc2)CC1.Cl	0.827 ± 0.31	1.17 ± 0.061	1.22 ± 0.087	0.638 ± 0.025	0.967 ± 0.19	1.08 ± 0.1	0.992 (active)
CCCCC1=NC2(CCCC2)C(=O)N1Cc1ccc(-c2ccccc2-c2nnn[nH]2)cc1 [Prestw-1736]	1.21 ± 0.29	0.96 ± 0.057	0.952 ± 0.087	0.943 ± 0.034	1.22 ± 0.19	1.06 ± 0.18	1 (active)
Nc1ccccc1NC(=O)c1ccc(CNC(=O)OCc2cccnc2)cc1	2.23 ± 0.17	1.53 ± 0.14	1.96 ± 0.052	0.17 ± 0.033	0.252 ± 0.025	0.298 ± 0.029	0.913 (active)
Cc1nn2c(=O)c(Cc3ccccc3)c(C)[nH]c2c1-c1ccccc1	0.777 ± 0.068	0.878 ± 0.082	1.06 ± 0.11	1.09 ± 0.057	1.26 ± 0.074	1.36 ± 0.11	1 (active)
CN1CCN(C(c2ccccc2)c2ccccc2)CC1.Cl.Cl	0.727 ± 0.12	0.833 ± 0.21	0.89 ± 0.05	0.701 ± 0.023	1.25 ± 0.29	1.03 ± 0.084	0.985 (active)
CC(C)Sc1ccc(CC(=O)Nc2cnoc2)cc1	0.869 ± 0.044	1.01 ± 0.09	1.15 ± 0.095	0.848 ± 0.051	1.01 ± 0.24	1.1 ± 0.4	0.912 (active)
O=C1c2cccc3c2[C@H](CCC3)CN1[C@@H]1CN2CCC1CC2 [Prestw-1783]	0.953 ± 0.06	0.913 ± 0.13	0.788 ± 0.031	0.63 ± 0.024	0.824 ± 0.044	0.752 ± 0.08	0.995 (active)
Cc1cc2nc3sc(=Cc4ccccc4OCc4ccc(Cl)cc4Cl)c(=O)n3c2cc1C	0.975 ± 0.088	1.07 ± 0.069	0.962 ± 0.072	0.99 ± 0.034	1.47 ± 0.18	1.14 ± 0.12	0.999 (active)
CC(C)N(C(=O)c1ccc(C(=O)NCc2ccc(S(N)(=O)=O)cc2)cc1)C(C)C	0.974 ± 0.057	1.07 ± 0.079	0.909 ± 0.072	0.961 ± 0.033	1.51 ± 0.12	1.21 ± 0.18	1 (active)
CCCCSc1nnc2c(n1)OC(c1cccc(F)c1)Nc1ccc(Br)cc1-2 (configuration not stated)	1.07 ± 0.18	1.01 ± 0.078	0.951 ± 0.083	0.914 ± 0.036	1.24 ± 0.13	1.13 ± 0.12	1 (active)

SMILES	NF-kB reporter [1, 4]	NF-kB reporter ([1]; agonist: LPS 0.1 ug/mL)	NF-kB reporter ([1]; agonist: MPLA […])	IRF reporter ([2]; agonist: 3'3'-cGAMP 10 ug/mL)	IRF reporter ([2]; agonist: LPS 0.1 ug/mL)	IRF reporter ([2]; agonist: MPLA […])	viability score [3]
O=C(Nc1cccc(Cl)c1Cl)c1cc2nc(-c3ccco3)cc(C(F)(F)F)n2n1	0.9 ± 0.054	1.01 ± 0.08	0.918 ± 0.055	0.864 ± 0.029	1.25 ± 0.082	1.21 ± 0.16	1 (active)
O=C(NC12CC3CC(CC(C3)C1)C2)N1CCOCC1	0.95 ± 0.16	1.02 ± 0.084	0.989 ± 0.12	0.993 ± 0.027	1.22 ± 0.21	1.32 ± 0.17	0.967 (active)
COc1ccc(OC)c(Nc2nc(-c3c(C)nc4sccn34)cs2)c1	0.853 ± 0.073	0.961 ± 0.1	1.21 ± 0.13	0.925 ± 0.046	1.43 ± 0.094	1.75 ± 0.15	1.01 (active)
CCNc1nc(S)nc(NC(C)C)n1	1.13 ± 0.085	1.03 ± 0.051	1.02 ± 0.024	0.731 ± 0.041	0.98 ± 0.13	0.927 ± 0.11	0.991 (active)
Cn1cc(CC(=O)NC2CCN(c3cc(C(F)(F)F)ncn3)CC2)c2ccccc21	1.45 ± 0.082	1.24 ± 0.1	1.13 ± 0.23	0.77 ± 0.039	1.24 ± 0.075	1.39 ± 0.1	0.929 (active)
COc1cc2c(cc1OC)CN(CCc1ccc(NC(=O)c3cccc4c(=O)c5cccc(OC)c5[nH]c34)cc1)CC2	0.0904 ± 0.022	1.43 ± 0.075	1.2 ± 0.088	0.132 ± 0.0091	1.42 ± 0.26	1.6 ± 0.15	0.971 (active)
N#Cc1ccc(C(=O)Nc2nc(-c3cccs3)c(C(=O)C(F)(F)F)s2)cc1	0.789 ± 0.091	1.06 ± 0.13	1.09 ± 0.17	0.958 ± 0.03	1.36 ± 0.21	1.54 ± 0.27	1.03 (active)
Cc1ccccc1-c1noc(-c2cc3ccccc3oc2=O)n1	0.911 ± 0.25	0.936 ± 0.077	0.917 ± 0.07	1 ± 0.027	1.08 ± 0.11	1.21 ± 0.12	0.996 (active)
Cc1cc(C(=O)Nc2nnc(-c3ccc(F)cc3)o2)n(C)n1	0.915 ± 0.1	0.985 ± 0.084	1.1 ± 0.064	0.929 ± 0.059	1.18 ± 0.24	1.22 ± 0.5	0.873 (active)
COC(=O)C1=C(C)N(Cc2ccccc2)C(=O)C1	1.06 ± 0.17	1.1 ± 0.14	0.984 ± 0.18	0.96 ± 0.039	1.32 ± 0.15	1.42 ± 0.3	0.623 (inactive)
CCc1ccccc1Nc1nc(-c2sc(NC(C)=O)nc2C)cs1	0.65 ± 0.1	0.555 ± 0.052	0.582 ± 0.048	0.778 ± 0.028	1.3 ± 0.3	1.42 ± 0.26	0.536 (inactive)
COc1cccc2c1C(=O)c1c(O)c3c(c(O)c1C2=O)C[C@@](O)(C(C)=O)C[C@@H]3O[C@H]1C[C@H](N)[C@H](O)[C@H](C)O1.Cl	0.115 ± 0.0076	0.0574 ± 0.0063	0.0998 ± 0.0052	0.0163 ± 0.004	0.0195 ± 0.0046	0.0153 ± 0.0037	0.0601 (inactive)
CCN(CC)CC(=O)Nc1c(C)cccc1C.Cl	1.03 ± 0.079	0.968 ± 0.063	1.03 ± 0.051	0.89 ± 0.075	0.927 ± 0.039	0.865 ± 0.11	0.997 (active)
CC(=O)c1ccc2c3c([nH]c2c1)CCCC3	0.792 ± 0.072	0.823 ± 0.072	1.01 ± 0.092	0.936 ± 0.05	1.34 ± 0.077	1.53 ± 0.15	1.01 (active)
O=C(c1ccc(Cl)cc1)N(c1ccccc1)C1C=CS(=O)(=O)C1 (configuration not stated)	0.99 ± 0.056	0.83 ± 0.051	0.823 ± 0.049	0.814 ± 0.031	1.1 ± 0.14	1.08 ± 0.2	0.981 (active)
O=C(OCCO)c1cc(Cl)c(C(=O)OCCO)cc1Cl	0.979 ± 0.062	1 ± 0.065	0.936 ± 0.079	0.987 ± 0.034	1.49 ± 0.1	1.23 ± 0.11	1 (active)
O=C(CCCN1CCC(O)(c2ccc(Br)cc2)CC1)c1ccc(F)cc1 [Prestw-509]	0.892 ± 0.15	1.12 ± 0.14	1.04 ± 0.13	0.925 ± 0.024	1.01 ± 0.16	1.16 ± 0.13	0.998 (active)
NNC(=O)CN1C(=O)C2CC=C(Cl)CC2C1=O (configuration not stated)	0.984 ± 0.062	0.976 ± 0.085	0.954 ± 0.035	0.999 ± 0.088	1.06 ± 0.058	0.917 ± 0.18	0.999 (active)
